# Screening results as filed in PubChem BioAssay.
# Hits are enriched below; roughly 6.8% of the tested compounds scored in any of these assays.
# Spn DPM-DC inh – S. pneumoniae DPM-DC inhibitors, primary screen, biochemical, PK/LDH-coupled NADH fluorescence | diphosphomevalonate decarboxylase (Streptococcus pneumoniae D39) | calls only at 10 µM | AID 556, 2006 | 65,000 tested, 0.49% active | purified DPM-DC;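 active means the 320 compounds with the highest percent inhibition in the single-dose primary screen, excluding strongly autofluorescent ones, cut at about 32% in these data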;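 further: kinetic rate of NADH fluorescence loss reporting ADP formed by the decarboxylase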
# NADH enzymes – inhibitors of PK/LDH coupling enzymes, profiling panel, artefact control, biochemical, MLSMR library; AID 774, 2007; 65,000 tested, 0.02% active; coupled PK/LDH NADH assays, four targets; IC50, µM (doses to about 10 µM), without a hit: top-dose inhibition;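 active means single-dose screening hits from any of four coupled enzyme assays that gave an IC50 when retested across doses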;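 further: the DPM-DC format reads NADH fluorescence rather than 340 nm absorbance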
# Spn PMK inh – S. pneumoniae PMK inhibitors, primary screen, biochemical, mevalonate pathway, pilot trial included. AID 539, 2006. inhibition, % at 10 µM. phosphomevalonate kinase (Streptococcus pneumoniae D39). purified PMK, PK/LDH-coupled NADH absorbance 340 nm. 65,000 tested, 0.49% active;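 active means top-ranked compounds by inhibition in the single 10 µM screen, taking a fixed number of the strongest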;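 further: 0% = full reaction with DMSO carrier and 100% = background rate without enzyme reaction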
# Autofluor 339 – intrinsic fluorescence of library compounds, ex339/em460 – biochemical, MLSMR library, data from DPM-DC assay, artefact control, profiling panel; compound autofluorescence, ex339/em460 nm, NADH buffer; stronger effect = higher value; 1 = no-compound wells, NADH background; fluorescence fold increase at 10 µM; 65,000 tested, 5.5% active;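 active means at 10 µM, mean starting fluorescence two-fold or more over control wells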;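 further: signal is the first read of a kinetic run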
# MK inhibit – S. pneumoniae MK inhibitors, primary screen, biochemical, PK/LDH-coupled NADH absorbance; mevalonate kinase [Streptococcus pneumoniae D39]; purified MK, PK/LDH-coupled NADH absorbance 340 nm; 65,000 tested, 0.48% active; inhibition, % at 10 µM;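 active means ranked among the strongest by inhibition in the single 10 µM screen, a fixed top-ranked set picked for dose follow-up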
# Abs 340nm – compound light absorbance at 340 nm, profiling panel, artefact control, biochemical, MLSMR library, data from PS, PMK, MK assays | compound absorbance at 340 nm, fold over control | fold change at 10 µM | 65,000 tested, under 10 active;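 active means at 10 µM dose, initial 340 nm absorbance at least 2 fold that of control wells; inactive means change under 2 fold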;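 further: initial absorbance extrapolated from kinetic A340 decline of NADH oxidation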
# * hit, by the source's call; i = inactive; . = not tested or not shown; + = active, no number; [ ] = remark or other dose.
SMILES,Spn DPM-DC inh,NADH enzymes,Spn PMK inh,Autofluor 339,MK inhibit,Abs 340nm
CCCn1c(=S)[nH]c2cc(C(=O)NCC3CCCO3)ccc2c1=O (stereo not given),i,4.0%,5.0,1.07,7.0,1.08
O=C(Nc1ccc(N2CCN(Cc3ccccc3Cl)CC2)cc1)c1cccnc1,i,3.0%,4.0,1.04,6.0,1
COc1ccc(C(=O)CCC(=O)N2CCN(c3ccc(N4CCOCC4)nn3)CC2)cc1,.,2.0%,0.0,2.15*,4.0,1.04
COc1ccc(C2(O)CC3CCC(C2)N3c2nc(C)cc(C)c2C#N)cc1 (stereo not given),i,3.0%,6.0,2.8*,2.0,0.99
CCCn1c(SCC#N)nc2c(c1=O)C1(CCCC1)Cc1ccccc1-2,i,3.0%,9.0,1.04,0.0,1.06
Cc1ccc2cc(CN(CC(C)C)C(=O)C3CCCO3)c(=O)[nH]c2c1 (stereo not given),i,3.0%,3.0,1.24,3.0,1.03
CCOC(=O)Cc1c(C)nc(-c2ccccc2)[nH]c1=O,i,3.0%,8.0,1.09,2.0,0.99
CCCn1c(CCC(=O)O)ccc1-c1ccc(F)cc1,i,8.0%,6.0,2.01*,9.0,1.07
CCCCOc1ncnc2c1[nH]c1ccc(F)cc12,i,4.0%,12.0,2.68*,0.0,1.05
CNc1oc(-c2ccco2)nc1C#N,.,16.0%,16.0,3.95*,15.0,1.03
CCOc1ccc2nc(N3CCOCC3)nc(C)c2c1,.,5.0%,4.0,3.84*,5.0,1.06
Clc1ccc2c(c1)[C@H]1OCC[C@H]1[C@@H](c1ccco1)N2,+[fluoresces],5.0%,8.0,2.27*,13.0,1.01
COC(=O)c1ccc(OCC2c3cc(OC)c(OC)cc3CCN2C(=O)c2ccco2)cc1 (stereo not given),i,11.0%,20.0,0.87,0.0,0.99
O=S(=O)(NCCSc1ccccc1)c1cccs1,i,9.0%,0.0,1.06,2.0,1
O=C(Nc1ccccc1)c1ccccc1O,.,13.0%,19.0,2.06*,6.0,1.11
c1cc(-c2nc3ccccc3o2)nc(-c2nc3ccccc3o2)c1,i,5.0%,15.0,1.16,10.0,0.98
CCCCCCS(=O)Cc1ccccc1 (stereo not given),i,0.0%,0.0,1.02,0.0,1.03
CCN(CC)CCOC(=O)c1c(C)oc2ccc(OC)cc12,i,7.0%,14.0,1.07,4.0,1.03
O=C(Cn1c(NCCCO)nc2ccccc21)c1cccc(Br)c1,i,7.0%,8.0,1.05,7.0,1
COc1ccc(OC)c(C(O)c2coc3ccc(O)c(CN4CCOCC4)c23)c1 (stereo not given),i,4.0%,0.0,1.08,11.0,1.01
Cc1ccc2cc3c(NC(=O)C(C)C)nn(C)c3nc2c1,i,8.0%,4.0,1.86,10.0,1.07
CC1(C)Cc2nc(N3CCOCC3)c(C#N)cc2CO1,.,14.0%,12.0,3.69*,15.0,1.1
COc1ccccc1-c1c(C#N)c(SCC(=O)N2CCCC2)nc(C)c1C(N)=O,i,7.0%,0.0,1.14,11.0,1.04
Cc1occc1-c1nnc(SCC(=O)N2CCOCC2)n1Cc1ccco1,i,4.0%,27.0*,1.03,9.0,0.96
Cc1ccc(NC(=O)C(C)N2C(=O)c3ccccc3C2=O)cc1 (stereo not given),i,6.0%,11.0,1.06,8.0,1.01
CCOC(=O)c1oc2nc(C)c3c(c2c1N)CC(C)(C)OC3,.,1.0%,2.0,3.91*,0.0,1.07
Cc1csc(NC(=O)CSc2nc(C(C)C)nc3c2c(=O)n(C)c(=O)n3C)n1,i,2.0%,0.0,1.07,7.0,1.05
N#Cc1nc(-c2ccc(OCc3ccccc3)cc2)oc1NCc1cccnc1,i,10.0%,13.0,1.82,10.0,1.04
Cc1c(OCc2nn[nH]n2)ccc2c3c(c(=O)oc12)CCC(C)C3 (stereo not given),.,1.0%,2.0,3.83*,0.0,1.12
